Source: PMC8769072, “Proteome‐scale mapping of binding sites in the unstructured regions of the human proteome” (Molecular Systems Biology, 2022)

Chain of CRK 124-198, P46108 (P46108 124-198): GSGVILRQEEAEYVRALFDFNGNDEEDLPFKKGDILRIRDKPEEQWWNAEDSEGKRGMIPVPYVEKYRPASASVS
Chain of EPS15 121-215, P42566 (P42566 121-215): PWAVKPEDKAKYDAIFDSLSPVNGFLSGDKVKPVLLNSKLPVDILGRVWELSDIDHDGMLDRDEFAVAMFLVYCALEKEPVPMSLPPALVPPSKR

| Binder | selected by phage display (CRK 124-198, P46108) | selected by phage display (EPS15 121-215, P42566) |
| --- | --- | --- |
| ELPVSPEIPPRKSQYL [IL31RA, Q8NI17] | confidence 2 (active) | – |
| VELAPILPAKKQGGRP [NPM3, O75607] | confidence 4 (active) | – |
| GPRLPPRQPTVASPAE [SATB1, Q01826] | confidence 2 (active) | – |
| FPPLPEKAAALESAQE [HDLBP, Q00341] | confidence 3 (active) | – |
| MLGPAIPPKATPEPAI [C6orf132, Q5T0Z8] | confidence 3 (active) | – |
| ADLPPKLQKMAGGAAR [KCNJ3, P48549] | confidence 4 (active) | – |
| PTLPPKGLAGPPASPG [KIAA1522, Q9P206] | confidence 3 (active) | – |
| NDNSEYVPMLPGKFLG [IRS4, O14654] | confidence 3 (active) | – |
| IPASPGQAAPLLPKKG [NUAK2, Q9H093] | confidence 2 (active) | – |
| PQLLPKTSPQSAPPSS [FAM205A, Q6ZU69] | confidence 4 (active) | – |
| PRPPELPQKRLKTLDA [WDR83, Q9BRX9] | confidence 4 (active) | – |
| APPLPPREPPSKAAQE [ZNF516, Q92618] | confidence 2 (active) | – |
| VQDIQPALPTKGEVLL [IVL, P07476] | confidence 4 (active) | – |
| TPPPPSMPHKERYFDR [ADD3, Q9UEY8] | confidence 2 (active) | – |
| LKAIPASSSAPPLPPK [FAM110B, Q8TC76] | confidence 4 (active) | – |
| SSSPQLPPKPSIDLTV [CTTNBP2, Q8WZ74] | confidence 2 (active) | – |
| LMDISPFLPEKGLPST [MTCL1, Q9Y4B5] | confidence 3 (active) | – |
| ELWKVPLPPKNITAPS [TNRC6A, Q8NDV7] | confidence 3 (active) | – |
| PPLPEKFVVKGVVDRF [SNX30, Q5VWJ9] | confidence 3 (active) | – |
| SSSAHLPPKDRPVTVF [MYO9A, B2RTY4] | confidence 2 (active) | – |
| IEAKDLPAKKKYLAEL [DAB2IP, Q5VWQ8] | confidence 2 (active) | – |

| Binder | selected by phage display (CRK 124-198, P46108) | selected by phage display (EPS15 121-215, P42566) |
| --- | --- | --- |
| PSAPQLPPRDSPRALM [PPARGC1B, Q86YN6] | confidence 2 (active) | – |
| PLPPPKEVINGNIKTV [EIF3G, O75821] | confidence 3 (active) | – |
| SSALAATLPTLPAKVY [NCF4, Q15080] | confidence 2 (active) | – |
| TQPPPHLPTKLVIRHG [BICRA, Q9NZM4] | confidence 3 (active) | – |
| NTQPPLPFKEAHVSGH [ZNF804A, Q7Z570] | confidence 4 (active) | – |
| ESVAYHAQNNPPVPPK [ADNP, Q9H2P0] | confidence 2 (active) | – |
| SMELLPPELPPRIPIE [SH2B1, Q9NRF2] | confidence 4 (active) | – |
| NVLNESPVQLPPLPPR [SCIMP, Q6UWF3] | confidence 3 (active) | – |
| SQEALPPKKRDLPVTS [ATXN1L, P0C7T5] | confidence 3 (active) | – |
| GVPALPVKNLNGTGPV [DTX1, Q86Y01] | confidence 3 (active) | – |
| PHSSPPPLPAKASRQL [PHLDB1, Q86UU1] | confidence 3 (active) | – |
| PPEPLLPLKAPATQPH | confidence 2 (active) | – |
| DDTVEMPLPKKLKSVT [TPR, P12270] | confidence 2 (active) | – |
| PGLQAPPLPPRVGLPT [VPS37B, Q9H9H4] | confidence 4 (active) | – |
| KPMLPAKFGQPQGSPA [SIM2, Q14190] | confidence 2 (active) | – |
| TPVAIATQLPPKVSAA [EP400, Q96L91] | confidence 2 (active) | – |
| FSMQEPMVPAKLGTQA [PPFIA4, O75335] | confidence 3 (active) | – |
| NPFLTGLSAPSPTNPF [EPN3, Q9H201] | – | confidence 3 (active) |
| QIMENPFVQSMLSNPD [UBQLN1, Q9UMX0] | – | confidence 3 (active) |
| PLSPGNPFSPGTPISP [WNK4, Q96J92] | – | confidence 3 (active) |
| LMNFLGDSNPFNLLRM [BCL11B, Q9C0K0] | – | confidence 2 (active) |

| Binder | selected by phage display (CRK 124-198, P46108) | selected by phage display (EPS15 121-215, P42566) |
| --- | --- | --- |
| HANPSNPFYEALSTPS [LMTK3, Q96Q04] | – | confidence 4 (active) |
| NPFNEEPAETVSSSDT [PLEKHM2, Q8IWE5] | – | confidence 2 (active) |
| DSASSNPFALPNSVTP [WDR59, Q6PJI9] | – | confidence 3 (active) |
| MQDPFGGNPFTALLAG [UBQLNL, Q8IYU4] | – | confidence 3 (active) |
| YTNPFSDNHQSPFLEG [PRUNE2, Q8WUY3] | – | confidence 2 (active) |
| SAVSSVVNKFNPFDLI [PCLO, Q9Y6V0] | – | confidence 3 (active) |
| PLLTGVSSSTNPFRPQ [GNG5, P63218] | – | confidence 3 (active) |
| NPFEDDFGAPKVGVAA [PYGO2, Q9BRQ0] | – | confidence 2 (active) |
| VQEQFGGNPFATATTD [UBQLN3, Q9H347] | – | confidence 4 (active) |
| NPFTPDSLLLHSSGQA [WEE1, P30291] | – | confidence 4 (active) |
| NPFLPSDSSKTSELHS [KIAA1549, Q9HCM3] | – | confidence 2 (active) |
| YPDRVTQNPFIPTFGD [GRIN2B, Q13224] | – | confidence 3 (active) |
| TPSEADRWLEEVSKSV [NUMB, P49757] | – | confidence 3 (active) |
| NPFWNVSTQPQQLPRP | – | confidence 4 (active) |
| TPFGQVAAAGVSSNPF | – | confidence 3 (active) |
| YSNNPFWNGVQTNPFL [SH3BP4, Q9P0V3] | – | confidence 2 (active) |
| AAGPSVASSTNPFQTN | – | confidence 3 (active) |
| SSEVNIVNPFALESTI [SLC1A1, P43005] | – | confidence 2 (active) |
| TQAPPLHTATTNPFLT [MLLT10, P55197] | – | confidence 4 (active) |
| NPFNTPHLQLVHDGLG [SLC25A3, Q00325] | – | confidence 2 (active) |
